Reference: ChEMBL document CHEMBL5308504, “Tm Shift (DSF) assay results for EUbOPEN Chemogenomics Library” (2023)
Numbered stars: 1 amine (or outer) side, 2 acyl side, 3 side chain; on linkers, the order of the positions; unused ones are H or OH. Bridge positions count the residues as written; N and C are the ends. Square brackets hold non-standard residues; d marks the D form. Peptide text beside a SMILES is read from it. I, II: the chains in the order shown. Hexamethylenediamine = C(CCCN[*:2])CCN[*:1]; Dip = N[C@H](C(=O)O)C(c1ccccc1)c1ccccc1; Chg = N[C@H](C(=O)O)C1CCCCC1; NMeA = CN[C@@H](C)C(=O)O

Tests used:
Conditions in all cases: Compound concentration 20.0 uM, Protein concentration 2.0 uM, Result type QC Liability
[1] = target: Tyrosine-protein kinase ABL1 (Homo sapiens) (UniProt P00519)
Sequence of Tyrosine-protein kinase ABL1 (Homo sapiens) (P00519 whole entry): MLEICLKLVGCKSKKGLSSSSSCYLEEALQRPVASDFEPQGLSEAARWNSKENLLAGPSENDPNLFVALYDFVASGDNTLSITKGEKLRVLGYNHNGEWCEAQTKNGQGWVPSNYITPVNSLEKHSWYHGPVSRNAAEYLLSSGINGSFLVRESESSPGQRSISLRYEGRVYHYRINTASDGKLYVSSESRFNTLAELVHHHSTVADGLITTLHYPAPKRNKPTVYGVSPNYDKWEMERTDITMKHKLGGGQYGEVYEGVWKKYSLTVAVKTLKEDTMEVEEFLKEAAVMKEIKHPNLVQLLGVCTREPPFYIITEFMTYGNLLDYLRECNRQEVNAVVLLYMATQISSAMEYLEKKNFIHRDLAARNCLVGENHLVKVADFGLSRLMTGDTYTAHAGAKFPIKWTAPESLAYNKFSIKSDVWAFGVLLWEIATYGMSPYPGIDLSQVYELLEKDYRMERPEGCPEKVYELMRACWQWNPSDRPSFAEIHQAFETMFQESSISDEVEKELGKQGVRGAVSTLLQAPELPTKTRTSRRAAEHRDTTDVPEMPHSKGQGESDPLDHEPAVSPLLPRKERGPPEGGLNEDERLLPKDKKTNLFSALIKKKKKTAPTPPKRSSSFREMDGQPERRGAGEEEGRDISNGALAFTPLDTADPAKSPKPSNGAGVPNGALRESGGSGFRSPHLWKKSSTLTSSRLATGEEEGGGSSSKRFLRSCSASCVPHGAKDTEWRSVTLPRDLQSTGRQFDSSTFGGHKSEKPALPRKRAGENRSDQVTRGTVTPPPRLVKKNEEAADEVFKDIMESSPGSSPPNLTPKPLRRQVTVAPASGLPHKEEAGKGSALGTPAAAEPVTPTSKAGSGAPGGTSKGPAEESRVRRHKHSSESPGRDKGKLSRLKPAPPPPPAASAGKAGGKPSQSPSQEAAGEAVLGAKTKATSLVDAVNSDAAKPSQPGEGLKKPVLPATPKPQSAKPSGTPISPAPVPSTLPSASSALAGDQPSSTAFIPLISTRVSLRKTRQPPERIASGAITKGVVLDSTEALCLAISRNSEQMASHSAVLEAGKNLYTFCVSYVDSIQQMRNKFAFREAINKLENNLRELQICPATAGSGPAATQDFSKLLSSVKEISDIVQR

[2] = target: Cyclin-dependent kinase 2 (Homo sapiens) (UniProt P24941)
[3] = target: Casein kinase I isoform delta (Homo sapiens) (UniProt P48730)
Sequence of Casein kinase I isoform delta (Homo sapiens) (P48730 whole entry, looked up, canonical isoform): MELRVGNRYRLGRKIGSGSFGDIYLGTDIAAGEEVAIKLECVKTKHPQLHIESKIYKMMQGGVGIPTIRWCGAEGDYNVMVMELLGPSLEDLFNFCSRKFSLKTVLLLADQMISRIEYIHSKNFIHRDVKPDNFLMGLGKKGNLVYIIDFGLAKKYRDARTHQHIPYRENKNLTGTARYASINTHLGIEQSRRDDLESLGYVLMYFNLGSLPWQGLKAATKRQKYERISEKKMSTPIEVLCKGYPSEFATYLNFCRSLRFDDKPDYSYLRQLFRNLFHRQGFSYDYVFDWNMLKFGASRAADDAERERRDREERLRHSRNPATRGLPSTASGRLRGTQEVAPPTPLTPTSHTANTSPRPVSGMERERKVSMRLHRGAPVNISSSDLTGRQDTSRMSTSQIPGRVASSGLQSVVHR

[4] = target: Glycogen synthase kinase-3 beta (Homo sapiens) (UniProt P49841)
Sequence of Glycogen synthase kinase-3 beta (Homo sapiens) (P49841 whole entry, looked up): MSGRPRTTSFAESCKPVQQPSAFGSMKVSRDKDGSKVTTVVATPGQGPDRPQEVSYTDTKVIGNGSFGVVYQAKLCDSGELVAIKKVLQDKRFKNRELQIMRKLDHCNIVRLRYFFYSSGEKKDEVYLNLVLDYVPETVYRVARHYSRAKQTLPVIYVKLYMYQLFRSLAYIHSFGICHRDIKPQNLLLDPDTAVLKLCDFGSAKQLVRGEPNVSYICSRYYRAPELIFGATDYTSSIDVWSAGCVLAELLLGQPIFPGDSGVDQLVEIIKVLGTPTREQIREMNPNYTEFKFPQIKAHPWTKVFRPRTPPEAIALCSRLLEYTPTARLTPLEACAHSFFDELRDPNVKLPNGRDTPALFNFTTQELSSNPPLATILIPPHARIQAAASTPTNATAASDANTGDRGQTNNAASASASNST

[5] = target: Mitogen-activated protein kinase 1 (Homo sapiens) (UniProt P28482)
Sequence of Mitogen-activated protein kinase 1 (Homo sapiens) (P28482 whole entry): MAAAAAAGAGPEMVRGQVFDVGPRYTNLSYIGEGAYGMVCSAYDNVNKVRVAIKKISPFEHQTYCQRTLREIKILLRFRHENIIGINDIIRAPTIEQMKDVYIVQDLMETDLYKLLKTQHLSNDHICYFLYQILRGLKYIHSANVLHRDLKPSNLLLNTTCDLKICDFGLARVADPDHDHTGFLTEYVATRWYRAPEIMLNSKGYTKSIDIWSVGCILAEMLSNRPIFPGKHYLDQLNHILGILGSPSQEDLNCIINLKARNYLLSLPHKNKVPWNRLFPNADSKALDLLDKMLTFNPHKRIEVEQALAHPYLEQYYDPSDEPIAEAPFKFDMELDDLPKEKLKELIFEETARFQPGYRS

[6] = target: T1, Aurora kinase A (Homo sapiens) (UniProt O14965)
T1 sequence (whole entry): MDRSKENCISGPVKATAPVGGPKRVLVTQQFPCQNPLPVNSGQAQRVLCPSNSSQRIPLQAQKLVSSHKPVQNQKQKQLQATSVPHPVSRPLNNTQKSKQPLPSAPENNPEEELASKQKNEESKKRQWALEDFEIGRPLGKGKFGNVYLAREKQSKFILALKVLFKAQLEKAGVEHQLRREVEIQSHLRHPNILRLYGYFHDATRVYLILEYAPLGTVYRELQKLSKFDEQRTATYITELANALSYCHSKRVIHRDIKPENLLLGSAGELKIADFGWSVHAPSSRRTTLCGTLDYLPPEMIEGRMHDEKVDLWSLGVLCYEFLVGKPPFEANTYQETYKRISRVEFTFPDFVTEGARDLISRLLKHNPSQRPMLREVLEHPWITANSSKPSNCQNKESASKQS

SMILES	ΔTm [1] [°C]	ΔTm [2] [°C]	ΔTm [3] [°C]	ΔTm [4] [°C]	ΔTm [5] [°C]	ΔTm [6] [°C]
O=c1[nH]c(CS[C@H]2CC[C@H](O)CC2)nc2cc(OCC3CC3)cc(F)c12	0.13	0.95	0.35	0.78	0.46	-0.03
COc1cc(-c2cn(C)c(=O)c3cnccc23)c(OC)cc1CN(C)C	0.49	0.53	0.06	0.1	-0.12	-0.18
Cc1ccccc1Oc1cc(-n2c(=O)cc(C(F)(F)F)[nH]c2=O)c2ccccc2c1Cl	-0.09	0.61	0.85	-1.52	-0.82	-1.95
Cc1cc(-c2nc(-c3ccc(OC(F)(F)F)cc3)no2)nn1Cc1ccnc(N2CCN(C3CC3)CC2)c1	0.32	0.39	-1.88	-5.07	0.34	-3.42
Cn1c(Nc2c(Cl)cccc2Cl)nc2ccc3nc[nH]c(=O)c3c21	9.85	0.91	0.64	1.08	0.09	1.49
CN(C(=O)c1cnn2cccnc12)c1cc2c(cc1N1CCOCC1)C(=O)N(C[C@@H](F)C(C)(C)O)C2	0.37	-0.41	-0.06	-0.42	0.49	-0.66
COc1cc(Oc2nc(-c3ccc(NC(=O)C4CCOC4)cc3)nn3c(C)nc(C)c23)cc(OC)c1OC (stereo not drawn)	0.18	0.72	0.03	-0.39	0.18	0.1
CN[C@@H](C)C(=O)N[C@H](C(=O)N1CCC[C@H]1C(=O)N[C@H](C(=O)NCCCCCCNC(=O)[C@@H](NC(=O)[C@@H]1CCCN1C(=O)[C@@H](NC(=O)[C@H](C)NC)C1CCCCC1)C(c1ccccc1)c1ccccc1)C(c1ccccc1)c1ccccc1)C1CCCCC1 (I: H-[NMeA][Chg]P[Dip] / II: H-[NMeA][Chg]P[Dip]; linker I:C-II:C via Hexamethylenediamine)	-0.65	-1.8	-0.57	-0.94	-1.01	-1.85
COc1cc(CN(CCN)C(=O)N[C@@H](C)c2ccccc2)ccc1OCc1ccccc1	0.76	1.02	0.16	-0.67	0.02	0.4
O=C(Nc1ccccc1C(=O)O)c1cc(S(=O)(=O)c2ccccc2)ccc1Cl	0.07	1.6	0.6	0.85	0.86	1.09
CN1CCC(F)(Cn2cnc(-c3ccc(F)cn3)c2-c2ccnc3[nH]ccc23)CC1	0.05	0.48	8.14	-0.54	0.37	-0.98
C[C@]12CC[C@@H]3c4ccc(O)cc4CC[C@H]3[C@@H]1C[C@H]1OC(=O)C[C@]12O	-0.2	0.7	0.32	0.78	0.29	0.5
O=C(O)CCn1c2c(c3ccccc31)C[C@H](NS(=O)(=O)c1ccc(F)cc1)CC2	1.15	1.26	0.09	0.24	0.28	-0.02
Cc1ncsc1-c1ccc(CNC(=O)[C@@H]2C[C@H](O)CN2C(=O)[C@@H](NC(=O)C2(F)CC2)C(C)(C)C)c(OCCOc2ccc(CN3CCN(c4cc(-c5ccccc5O)nnc4N)CC3)cc2)c1 (relative stereo)	0.51	2.76	6.03	0.29	0.5	3.42
CNC(=O)c1cccc(-c2ccc3c(N4CCOC[C@@H]4C)nc(N4CCOC[C@@H]4C)nc3n2)c1	0.83	0.33	0.36	0.51	0	0.91
CC(C)S(=O)(=O)c1ccccc1Nc1nc(N[C@@H]2CCCN(CCCCCCCNC(=O)COc3cccc4c3C(=O)N(C3CCC(=O)NC3=O)C4=O)C2)ncc1Cl (stereo partly drawn)	8.06	4.21	3.26	11.1	3.07	10.6
CS(C)(=O)=Nc1ccc(-c2ccc(-c3nc4[nH]c(O[C@@H]5CO[C@H]6[C@@H]5OC[C@H]6O)nc4cc3Cl)cc2)cc1	1.8	0.06	0.3	-0.22	0.83	0.34
c1ccc(C2CCN(c3cnc4c(N5CCOCC5)nccn34)CC2)cc1	0.01	0.19	0.18	-0.6	0.57	-0.14
CCOC(=O)C1Cc2ccccc2CN1C(=O)c1ccc(SC)s1 (stereo not drawn)	0.02	0.34	0.34	-1.03	0	-1.2
COc1cc(C(=O)NCCOCCOCCOCCC(=O)Nc2cccc3c2C(=O)N(C2CCC(=O)NC2=O)C3=O)ccc1Nc1ncc(C(F)(F)F)c(Oc2cccc3c2C(=O)CC3)n1 (stereo not drawn)	-0.1	-0.45	-2.13	-0.22	-2.51	0.92
Cc1cc(=O)n(C)c2cc(N3C(=O)CC[C@H](NS(=O)(=O)CC(C)C)[C@H]3c3ccc(Cl)cc3)ccc12	0.08	0.6	-0.11	-0.55	0.38	0.15
CCOC(=O)N1CCC(CN(Cc2ccc(Cl)cc2)Cc2ccc([N+](=O)[O-])s2)C1 (stereo not drawn)	0.47	0.83	1.17	-0.64	0.21	-0.41

SMILES	ΔTm [1] [°C]	ΔTm [2] [°C]	ΔTm [3] [°C]	ΔTm [4] [°C]	ΔTm [5] [°C]	ΔTm [6] [°C]
COc1ccc(CC[C@@H](OC(=O)[C@H]2CCCCN2C(=O)[C@@H](c2cc(OC)c(OC)c(OC)c2)C2CCCCC2)c2cccc(OCCN3CCOCC3)c2)cc1OC	-1.34	-4.12	-1.85	-1.12	-0.42	-1.27
CNC(=O)c1ccc2c(c1)ncn2-c1ccc(CC(=O)OC(C)(C)C)cc1	4.4	0.07	-0.01	-0.5	0.2	0.99
Cc1ncsc1-c1ccc(CNC(=O)[C@@H]2C[C@@H](O)CN2C(=O)[C@@H](NC(=O)CCCCNC(=O)c2ccc(-c3ccc(N4CCN(C)CC4)c(NC(=O)c4c[nH]c(=O)cc4C(F)(F)F)c3)cc2)C(C)(C)C)cc1	-3.44	1.06	0.88	-0.58	-2.62	0.62
CN1C(=O)c2c(nn(Cc3ccc(-c4cccc(F)n4)cc3)c2Nc2ccccc2)N2C1=N[C@@H]1CCC[C@@H]12	0.4	0	0.16	3.99	-0.56	-0.49
COc1cc(-c2cncc(-c3ccc(N4CCN(C(C)C)CC4)cc3)c2C)cc(F)c1C(N)=O	1.79	0.61	0.92	1.06	0.21	-0.31
Cc1ccc(NC(=O)c2ccc3c(c2)OCCO3)cc1NC(=O)c1ccc2nc(OCCN3CCCC3)ccc2c1	2.56	1.06	1.91	0.36	0.33	-0.43
O=C1Nc2nc(-c3c(O)cccc3OCC3CC3)cc([C@@H]3CCCNC3)c2CO1	0.61	2.37	2.04	1.54	1.1	-0.03
Nc1ncnc2c1c(COc1cccc(Cl)c1)nn2C1CCOCC1	1.95	0.26	3.79	0.11	0.21	-4.79
CCN(CC)C/C=C/C(=O)Nc1cc2c(Nc3ccc(F)c(Cl)c3)ncnc2cc1OCC1CC1	7.73	-0.55	0.34	-0.95	-0.24	1.29
CN(C)CCC[C@@]1(c2ccc(F)cc2)OCc2cc(C#N)ccc21	0.61	0.64	-0.32	-0.03	0.7	-0.23
COC(=O)Nc1nc2c(s1)-c1c(c(-c3cccnc3)nn1-c1ccc(C3(N(C)C)CC3)cc1)CC2	0.57	0.64	-0.25	-0.71	0.36	-0.79
CC(C)C(=O)N[C@@H]1CCN(C(=O)Nc2nc3c(s2)-c2nc(-c4ccccc4Cl)ncc2CC3)C1	2.72	0.75	2.85	0.38	0.99	2.98
CC(C)(O)[C@H](F)CN1Cc2cc(NC(=O)c3cnn4cccnc34)c(N3CCOCC3)cc2C1=O	2.02	-0.03	0.59	0.95	0.46	3.04
CC(F)(F)CN1C(=O)c2[nH]nc(-c3cccc4[nH]c(=O)oc34)c2C1c1ccc(Oc2cc(C(F)(F)F)cc(C(F)(F)F)c2)cc1 (stereo not drawn)	0.76	0.46	4.37	-4.17	1.19	0
O=C(Nc1ccnc(NC(=O)C2CC2)c1)c1c(Cl)cccc1Cl	5.46	6.9	0.54	6.06	0.23	4.28
COc1ccc(CSc2nnc(-c3ccc4ncsc4c3)o2)cc1C(F)(F)F	-6.63	0.54	-10.2	-9.01	-8.68	1.22
C=CC(=O)Nc1ccc(C(=O)Nc2[nH]nc3c2CN(C(=O)N[C@H](CN(C)C)c2ccccc2)C3(C)C)cc1	4.89	3.53	1.06	6.48	6.56	7.89
CC(C)(O)CNC(=O)N1C(=O)N(c2cccc(C(F)(F)F)c2)C2=C(C(=O)CC2)[C@@H]1c1ccc(C#N)cc1	0.02	0.61	0.18	-0.62	0.17	-0.16
Cc1cc(OCc2nc3ccccc3s2)ccc1NC(=O)Nc1ccc(Cl)c(Cl)c1	0.33	1.38	-0.26	-1.81	-0.19	0.13
CC(=O)c1c(C)c2cnc(Nc3ccn(C)n3)nc2n(C2CCCC2)c1=O	-0.44	-0.29	-0.59	2.32	0.48	0.47
CC(=O)Nc1ncc(CN2CCC[C@H](Cc3cc(C)nc(C)c3)C2)s1	0.26	-0.34	-0.41	-0.15	0.35	0.39
